Compounds with a hit are over-represented: about 2.4% of the library has one in this group of screens.
WRN inhibitor – blocks human WRN helicase. Q14191. actives 0.46% (n = 360,000). Potency, µM (titrated, usually from 114 µM), without a hit: at the highest dose activity change, negative = inhibition, usual class: inhibitors. WRN helicase unwinding, fluorescent forked duplex, kinetic; note: % is set by controls: 0 for no effect and ±100 for the full control effect; nearly all actives have a fitted effect of over 55% in size
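Kinetic fluorescence helicase assay: unwinding of a quenched forked DNA duplex (100 nM final) with 2 mM ATP final raises red fluorescence (525/598 nm). Compounds sat 15 min at room temperature with 20 nM WRN beforehand.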
Pol kappa inh-1 – blocks human DNA polymerase kappa activity | actives 0.53% (n = 400,000) | purified Pol kappa, fluorescent DNA synthesis assay, 10 min | Potency, µM (titrated, usually from 107 µM), for the others: at the top dose activity, negative = inhibition, actives largely listed as inhibitors; note: % is set by controls: 0 for no effect and ±100 for the full control effect
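First, compounds were pin-transferred onto 10 nM Pol kappa. After 15 min at room temperature, substrate was added to 50 nM final. Fluorescence was then measured kinetically at 0 and 10 min.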
POLB inh – DNA polymerase beta (human) inhibition; P06746; Pol beta primer extension/strand displacement, fluorescence kinetic; Potency, µM (highest dose often 114 µM), without a hit: at the highest dose activity change, negative = inhibition, actives largely listed as inhibitors; actives 1.3% (n = 340,000); note: % is set by controls: 0 for no effect and ±100 for the full control effect
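Values derive from four-parameter Hill fits of normalized kinetic data: reads at 0 and 10 min following addition of 50 nM substrate to 10 nM Pol beta preincubated 15 min with compound.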
Pol eta inh-1 – inhibitors of human DNA polymerase eta | Q9Y253 | recombinant Pol eta, fluorescent DNA replication assay | Potency, µM (highest dose often 114 µM), for the others: top-dose activity change, negative = inhibition, hits mostly inhibitors | actives 1.2% (n = 390,000) | AID 588591; note: % is set by controls: 0 for no effect and ±100 for the full control effect
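Pol eta at 10 nM preincubated with compounds 15 min at room temperature; reaction started with fluorescent substrate (50 nM final) and read kinetically at 0 and 10 min.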
FEN1 inhibitor – blocks human flap endonuclease 1. P39748. Recombinant FEN1 flap cleavage, fluorescence, 15 min. Potency, µM (top dose mostly 114 µM), for the others: top-dose activity change, negative = inhibition, usual class: inhibitors. actives 0.35% (n = 390,000). AID 588795; note: % is set by controls: 0 for no effect and ±100 for the full control effect; nearly all actives have a fitted effect of over 65% in size
Target sequence (P39748 whole entry, looked up): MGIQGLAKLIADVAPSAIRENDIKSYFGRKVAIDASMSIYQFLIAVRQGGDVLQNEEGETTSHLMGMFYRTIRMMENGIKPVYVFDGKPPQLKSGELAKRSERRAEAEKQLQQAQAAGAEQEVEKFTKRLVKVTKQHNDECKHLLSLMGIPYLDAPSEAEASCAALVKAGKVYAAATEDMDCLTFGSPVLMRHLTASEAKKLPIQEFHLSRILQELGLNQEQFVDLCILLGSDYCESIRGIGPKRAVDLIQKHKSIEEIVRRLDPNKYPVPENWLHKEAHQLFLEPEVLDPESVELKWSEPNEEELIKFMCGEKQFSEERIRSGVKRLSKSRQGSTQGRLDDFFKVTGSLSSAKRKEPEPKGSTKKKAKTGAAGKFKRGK
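FEN1 at 10 nM, compound pretreatment for 15 min (room temperature), 50 nM final substrate to initiate; endpoint reads at 0 and 15 min; DMSO-only plates used as vehicle background.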
Pol iota inh – DNA polymerase iota (human) inhibition; Pol iota fluorescent replication assay, 10 min; actives 1% (n = 390,000); Potency, µM (top dose mostly 115 µM), without a hit: at the top dose activity, negative = inhibition, actives largely listed as inhibitors; Q9UNA4
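Pol iota at 10 nM preincubated 15 min with compounds at room temperature; reaction started with fluorescent substrate, 50 nM final. Fluorescence read kinetically at 0 and 10 min; buffer-only wells as negative control.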
Pol kappa inh-2 – confirmation of human DNA polymerase kappa inhibitors. purified Pol-kappa, fluorescent strand-displacement substrate. AID 720501. actives 76% (n = 920). shares compounds with Pol eta inh-1. Potency, µM, hits mostly inhibitors
Pol eta inh-2 – Pol eta (human) inhibition, cherry-pick confirmation | AID 720502 | actives 64% (n = 2,600) | Pol eta primer extension, TAMRA/BHQ fluorescence, 10 min | Potency, µM, most hits filed as inhibitors | shares compounds with Pol eta inh-1
* hit, by the source's call; [ ] = remark or other dose. Calls come from the whole dose curve; as a rule, active = well fitted curve in the direction sought with a large enough effect; inconclusive = small, poorly fitted or top-dose-only effect, or another doubt; inactive = no such curve, though single readings can be large; an effect the other way counts as inactive or inconclusive. Potency is the fitted concentration of half-maximal effect.

Cc1csc(=O)n1CCC(=O)OCC(=O)Nc1ncc(Cl)cc1Cl was read as WRN inhibitor -35%, Pol kappa inh-1 inconclusive, Pol eta inh-1 22µM*, FEN1 inhibitor 14%, Pol iota inh inconclusive, Pol kappa inh-2 21* and Pol eta inh-2 inconclusive.
O=C(COC(=O)c1ccc([N+](=O)[O-])s1)NNC(=O)c1ccccc1 was read as WRN inhibitor 10%, Pol kappa inh-1 -19%, Pol eta inh-1 inconclusive, FEN1 inhibitor -8% and Pol iota inh inconclusive.
Screening Cc1cc(C(=O)NC(Cc2c[nH]c3ccccc23)C(=O)O)c(C)o1 (stereo not drawn) returned WRN inhibitor 1%, Pol kappa inh-1 -13%, POLB inh -1%, Pol eta inh-1 -7%, FEN1 inhibitor 4% and Pol iota inh 132%.
`CCOc1ccc(OCC)c(NC(=O)c2cnn(-c3ccc(F)cc3)c2-n2cccc2)c1` gave Pol kappa inh-1 -11%, POLB inh 26%, Pol eta inh-1 -14%, FEN1 inhibitor -14% and Pol iota inh -4%.
`Cc1nn(CCc2nn[nH]n2)c2nc(-c3ccc(C4CCCCC4)cc3)cc(C(F)(F)F)c12` gave WRN inhibitor inconclusive, Pol kappa inh-1 -35%, POLB inh inconclusive, Pol eta inh-1 45µM*, FEN1 inhibitor inconclusive, Pol iota inh 29% and Pol eta inh-2 inconclusive.
`CC1(C)CC(=O)c2cc(C(=O)Nc3ccccc3)c(=O)[nH]c2C1` gave Pol kappa inh-1 6%, FEN1 inhibitor -2% and Pol iota inh 3%.
Screening Cc1cc(C)nc(/N=c2/ssnc2Cl)c1 returned WRN inhibitor -33%, Pol kappa inh-1 -4%, POLB inh 0%, Pol eta inh-1 -19%, FEN1 inhibitor 0% and Pol iota inh 18%.
COc1ccc(-c2c3c(=O)n(C)c(=O)n(C)c3c3c(-c4ccccc4)nc4ccccc4n23)cc1 was read as Pol kappa inh-1 -10%, POLB inh 4%, Pol eta inh-1 -12%, FEN1 inhibitor 17% and Pol iota inh 13%.
`c1cn(-c2ccnc(-c3ccc4c(c3)OCO4)n2)cn1` gave Pol kappa inh-1 8%[60.1 µM].
COc1ccc(CC(=O)NC2CCN(CC(=O)N3CCCc4ccccc43)CC2)cc1OC was read as WRN inhibitor 7%, Pol kappa inh-1 0%, POLB inh -3%, Pol eta inh-1 -2%, FEN1 inhibitor 1% and Pol iota inh 20%.
`O=C(NCc1ccc2c(c1)OCO2)c1cccc2c1C(=O)N(C1CCCCC1)C2` gave WRN inhibitor -1%, Pol kappa inh-1 -7%, POLB inh -3%, Pol eta inh-1 -4%, FEN1 inhibitor -15% and Pol iota inh -15%.
Screening C=C1CC[C@@H]2[C@](C)(CCC[C@@]2(C)/C=C/[C@@H](O)C(C)(C)O)[C@H]1CC(=O)NCCS(=O)(=O)O returned WRN inhibitor -11%, Pol kappa inh-1 inconclusive, Pol eta inh-1 18µM*, FEN1 inhibitor 13%, Pol iota inh -10% and Pol eta inh-2 inconclusive.
Screening COc1cc(NC(=O)Cn2c(-c3cncs3)nc3ccccc32)cc(OC)c1OC returned WRN inhibitor 4%, Pol kappa inh-1 -2%, POLB inh -1%, Pol eta inh-1 -14%, FEN1 inhibitor -3% and Pol iota inh -5%.
Screening CCOc1ccc(C2=CC(c3cc(Br)ccc3F)n3ncnc3N2)cc1Cl (stereo not drawn) returned Pol kappa inh-1 -14%[60.1 µM], POLB inh inconclusive, Pol eta inh-1 -14%, FEN1 inhibitor -23% and Pol iota inh inconclusive.
`Nc1ccc(C(=O)Nc2ccc3c(O)cc(S(=O)(=O)O)cc3c2)cc1` gave WRN inhibitor -17%[11.6 µM], Pol kappa inh-1 inconclusive, Pol eta inh-1 11µM*, FEN1 inhibitor inconclusive, Pol iota inh inconclusive, Pol kappa inh-2 inconclusive and Pol eta inh-2 76*.
Screening CC(C)C(CCNC(=O)CC(Cc1ccccc1)c1ccco1)c1ccco1 (stereo not drawn) returned WRN inhibitor -12%[11.6 µM], Pol kappa inh-1 inconclusive, POLB inh 32µM*, Pol eta inh-1 79µM*, FEN1 inhibitor -17%, Pol iota inh inconclusive, Pol kappa inh-2 53* and Pol eta inh-2 85*.
`COc1ccc2occ(CC(=O)Nc3ccc(S(=O)(=O)Nc4nccc(C)n4)cc3)c2c1` gave Pol kappa inh-1 inconclusive, POLB inh inconclusive, Pol eta inh-1 79µM*, FEN1 inhibitor -15%, Pol iota inh inconclusive, Pol kappa inh-2 47* and Pol eta inh-2 inconclusive.
`Cc1cccc(C)c1NC(=O)CS(=O)CC(=O)Nc1ccc(F)cc1F` (stereo not drawn) gave WRN inhibitor -7%, Pol kappa inh-1 -16%, POLB inh 8%, Pol eta inh-1 1%, FEN1 inhibitor -4% and Pol iota inh 20%.
`Cc1ccc(NC2=CC(=O)C(=O)c3ccccc32)c(C)c1` gave WRN inhibitor 1%, Pol kappa inh-1 1%, Pol eta inh-1 -31%, FEN1 inhibitor 7% and Pol iota inh 44%.
For Cc1oc(C(=O)O)cc1COc1ccc2c3c(c(=O)oc2c1)CCC3 the results were WRN inhibitor -17%[57.1 µM], Pol kappa inh-1 inconclusive, POLB inh 35µM*, Pol eta inh-1 18µM*, FEN1 inhibitor -16%, Pol iota inh -19% and Pol eta inh-2 inconclusive.
Screening O=C(COC(=O)c1cncc(Br)c1)Nc1nnc(-c2ccccc2)o1 returned WRN inhibitor -11%[11.6 µM], Pol kappa inh-1 inconclusive, Pol eta inh-1 40µM*, FEN1 inhibitor -12%, Pol iota inh inconclusive and Pol eta inh-2 60*.
Screening Cc1cc(=O)oc2cc(OCC(=O)NC(Cc3c[nH]c4ccc(O)cc34)C(=O)O)c(Cl)cc12 (stereo not drawn) returned WRN inhibitor -12%, Pol kappa inh-1 inconclusive, POLB inh inconclusive, Pol eta inh-1 25µM*, FEN1 inhibitor -26%, Pol iota inh 71µM* and Pol eta inh-2 inconclusive.
CC1CCCN(c2nc3c(-c4ccc(Cl)cc4)nnn3c3ccccc23)C1 (stereo not drawn) was read as Pol kappa inh-1 -3%, POLB inh 5%, Pol eta inh-1 -13%, FEN1 inhibitor -1% and Pol iota inh 65%.
COc1ccc(CCC(=O)NO)cc1 was read as Pol kappa inh-1 14%, FEN1 inhibitor -2% and Pol iota inh 19%.
